Inconclusive results are not listed. Activity calls are given as the source filed them. How the source made its calls, unless noted: active means hit-call score of the fitted dose curve at least 0.9, where 1 is the maximum; inactive means score below 0.9. Peptide text beside a SMILES is read from it.
Assays:
[1] = molecular target: Retinoic acid receptor RXR-alpha (Homo sapiens) (UniProt P19793); assay: OT_NURR1_NURR1RXRa_1440: Odyssey Thera (OT) 24-hour HEK293T Protein Complementation Assay for Nurr1/retinoid X receptor (RXR) (AID 2283386; active means hit-call score of the fitted dose curve at least 0.9, where 1 is the maximum)
Outline: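 Measured as fluorescence from a reconstituted split reporter, this 24 h HEK293T complementation assay scores compound-induced gain of Nurr1/RXRα association relative to DMSO.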

[2] = molecular target: Peroxisome proliferator-activated receptor gamma (Homo sapiens) (UniProt P37231); assay: OT_PPARg_PPARgSRC1_1440: Odyssey Thera (OT) 24-hour Protein-Complementation Assay for Peroxisome Proliferator-activated Receptor Gamma/ SRC-1 Co-activator (AID 2283388; active means hit-call score of the fitted dose curve at least 0.9, where 1 is the maximum;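 further: nuclear to cytoplasmic ratio of reconstituted Venus YFP fluorescence in fixed imaged cells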)
Outline: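 Readout: nuclear-to-cytoplasmic 488 nm fluorescence ratio, ≥350 cells per image, 8 images per well, after 24 h compound exposure of HEK293T expressing PPARg/SRC-1 split-YFP fusions. Activity fitted in positive direction against DMSO.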

[3] = molecular target: Peroxisome proliferator-activated receptor gamma (Homo sapiens) (UniProt P37231); assay: OT_PPARg_PPARgSRC1_0480: Odyssey Thera (OT) 8-hour Protein-Complementation Assay for Peroxisome Proliferator-activated Receptor Gamma / SRC-1 Co-activator (AID 2283387; active means hit-call score of the fitted dose curve at least 0.9, where 1 is the maximum;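 further: nuclear to cytoplasmic split Venus YFP fluorescence ratio reporting PPARg SRC-1 interaction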)
Outline: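 Protein-fragment complementation in HEK293T: Venus YFP halves (residues 1-158, 159-239, mutated to IFP1/IFP2) fused to PPARg/SRC-1. 8 h exposure; N/C ratio at 488 nm; DMSO negative control.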

[4] = CEETOX_H295R_OHPREG: CeeTox H295R High-throughput Steroidogenesis Assay for OH-Pregnenolone (OHPREG) (AID 2283434); settings: actives raise or lower the signal
Outline: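 H295R cells pre-stimulated 48 h with 10 uM forskolin, then exposed 48 h to chemical in 0.1% DMSO. 17alpha-hydroxypregnenolone in medium quantified by MTBE extraction and HPLC-MS/MS; bidirectional fit versus DMSO, viability checked by MTT.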

[5] = CEETOX_H295R_OHPROG: CeeTox H295R High-throughput Steroidogenesis Assay for OH-Progesterone (OHPROG) (AID 2283435); settings: actives raise or lower the signal;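 on AC50: human adrenal H295R cells primed 48 h with 10 µM forskolin; 17alpha-hydroxyprogesterone secreted into medium measured by HPLC-MS/MS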
Outline: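 Secreted 17alpha-hydroxyprogesterone is read by tandem MS from media of forskolin-primed H295R cells dosed with chemical for 48 h. Activity is fitted in both directions against DMSO baseline; cytotoxic concentrations are re-tested diluted.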

[6] = CEETOX_H295R_PROG: CeeTox H295R High-throughput Steroidogenesis Assay for Progesterone (PROG) (AID 2283442); settings: actives raise or lower the signal;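 on AC50: human H295R adrenal cells primed with 10 µM forskolin before dosing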
Outline: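 Progesterone read-out: HPLC-MS/MS on MTBE extracts of conditioned medium after 48 h chemical exposure of forskolin-primed (10 uM, 48 h) H295R cells. Gain or loss of signal was fitted relative to DMSO baseline.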

[7] = read-out: Tumor necrosis factor receptor superfamily member 6 (Homo sapiens) (UniProt P25445); assay: LTEA_HepaRG_FAS: Life Technologies and Expression Analysis (LTEA) Assay for Fas cell surface death receptor (FAS) using HepaRG (AID 2283447); settings: mRNA level, 48 h; actives raise or lower the signal
Outline: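 Differentiated HepaRG cells in serum-free induction medium were exposed 48 h to 8 half-log concentrations up to 100 uM in 0.5% DMSO, in duplicate. FAS mRNA was measured by qRT-PCR normalised to ACTB, GAPDH and POLR2A; bidirectional fit versus DMSO.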

[8] = read-out: Cyclin Dependent Kinase Inhibitor 1A (CDKN1A), CDKN1A (gene 1026); assay: LTEA_HepaRG_CDKN1A: Life Technologies and Expression Analysis (LTEA) Assay for Cyclin Dependent Kinase Inhibitor 1A (CDKN1A) using HepaRG (AID 2283450); settings: mRNA level, 48 h; actives raise or lower the signal
Outline: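 HepaRG, 48 h dosing, 8-pt half-log series from 100 uM top, 0.5% DMSO vehicle, duplicates. Readout: TaqMan qRT-PCR of CDKN1A transcript, housekeeping-normalized (ACTB, GAPDH, POLR2A). Up/down curve fit relative to DMSO.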

[9] = read-out: Cyclin D1 (CCND1), CCND1 (gene 595); assay: LTEA_HepaRG_CCND1: Life Technologies and Expression Analysis (LTEA) Assay for Cyclin D1 (CCND1) using HepaRG (AID 2283451); settings: mRNA level, 48 h; actives raise or lower the signal
Outline: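 qRT-PCR (Fluidigm 96.96 array) read-out of transcript level, housekeeping-normalized (ACTB/GAPDH/POLR2A). HepaRG cells, 48 h chemical exposure, 8-point half-log series from 100 uM, 0.5% DMSO vehicle; gain or loss relative to DMSO baseline.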

[10] = read-out: catalase (CAT), CAT (gene 847); assay: LTEA_HepaRG_CAT: Life Technologies and Expression Analysis (LTEA) Assay for catalase (CAT) using HepaRG (AID 2283452); settings: mRNA level, 48 h; actives raise or lower the signal
Outline: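 HepaRG cells in serum-free induction medium, 0.5% DMSO vehicle, exposed 48 h in duplicate over 8 half-log concentrations from 100 uM. CAT mRNA measured by qRT-PCR, normalized to ACTB, GAPDH, POLR2A; bidirectional fit versus DMSO.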

[11] = read-out: flavin-containing dimethylaniline monooxygenases 3 (FMO3), FMO3 (gene 2328); assay: LTEA_HepaRG_FMO3: Life Technologies and Expression Analysis (LTEA) Assay for flavin-containing dimethylaniline monooxygenases 3 (FMO3) using HepaRG (AID 2283453); settings: mRNA level, 48 h; actives raise or lower the signal
Outline: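 HepaRG, 48 h exposure, 8-pt half-log series from 100 uM, 0.5% DMSO vehicle, duplicates; FMO3 transcript by Fluidigm TaqMan qRT-PCR, housekeeping-normalized; gain/loss fit vs DMSO.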

[12] = read-out: Fatty acid synthase (Homo sapiens) (UniProt P49327); assay: LTEA_HepaRG_FASN: Life Technologies and Expression Analysis (LTEA) Assay for Fatty Acid Synthase (FASN) using HepaRG (AID 2283448); settings: mRNA level, 48 h; actives raise or lower the signal
Outline: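 Transcript-level assay: HepaRG liver cells are treated for 48 h across an eight-point range topping at 100 uM, and FASN mRNA, normalized to three housekeeping genes, is compared with DMSO controls in both directions.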

[13] = read-out: Cyclin D2 (CCND2), CCND2 (gene 894); assay: LTEA_HepaRG_CCND2: Life Technologies and Expression Analysis (LTEA) Assay for Cyclin D2 (CCND2) using HepaRG (AID 2283449); settings: mRNA level, 48 h; actives raise or lower the signal;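 further: CCND2 transcript measured by TaqMan qRT-PCR and normalised to three housekeeping genes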
Outline: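 Chemicals in 0.5% DMSO, eight half-log concentrations from 100 uM top, were applied in duplicate for 48 h to human HepaRG cells in serum-free induction medium. CCND2 mRNA by TaqMan qRT-PCR, normalised to ACTB/GAPDH/POLR2A; bidirectional fit versus DMSO.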

[14] = CEETOX_H295R_11DCORT: CeeTox H295R High-throughput Steroidogenesis Assay for 11-Deoxycortisol (11DCORT) (AID 2283432); settings: actives raise or lower the signal;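 on AC50: 11-deoxycortisol secreted into the medium measured by LC-MS/MS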
Outline: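 Adrenal carcinoma line H295R, run per OECD 456 with minor changes, was forskolin-stimulated (10 uM, 48 h) before a 48 h chemical exposure at 0.1% DMSO. Secreted 11-deoxycortisol was quantified by HPLC-MS/MS.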

[15] = CEETOX_H295R_CORTIC: CeeTox H295R High-throughput Steroidogenesis Assay for Corticosterone (CORTIC) (AID 2283437); settings: actives raise or lower the signal;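 further: corticosterone secreted into medium quantified by mass spectrometry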;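 on AC50: human H295R adrenal cells prestimulated with forskolin before chemical exposure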
Outline: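 H295R adrenal cells prestimulated 48 hours with 10 uM forskolin, then exposed 48 hours to chemical in 0.1% DMSO. Corticosterone in medium measured by HPLC-MS/MS after MTBE extraction; MTT viability in the same wells; bidirectional fit versus DMSO.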

[16] = CEETOX_H295R_CORTISOL: CeeTox H295R High-throughput Steroidogenesis Assay for Cortisol (AID 2283438); settings: actives raise or lower the signal;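 further: cortisol secreted into medium quantified by LC-MS/MS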
Outline: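 Human adrenocortical H295R cells (passage ≤10) received test chemicals for 48 h after forskolin priming. Secreted cortisol was measured by LC-MS/MS.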

[17] = CEETOX_H295R_DOC: CeeTox H295R High-throughput Steroidogenesis Assay for DOC (AID 2283439); settings: actives raise or lower the signal
Outline: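 Secreted DOC was quantified from H295R media by HPLC-MS/MS after 48 h chemical exposure following 48 h forskolin (10 uM) prestimulation. Values were fitted in both directions relative to DMSO, the negative control and baseline.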

[18] = CEETOX_H295R_ESTRADIOL: CeeTox H295R High-throughput Steroidogenesis Assay for Estradiol (AID 2283440); settings: actives raise or lower the signal;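 further: estradiol secreted into medium quantified by LC-MS/MS after dansyl derivatisation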
Outline: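 H295R, 48 h forskolin (10 uM) prestim → 48 h compound, 0.1% DMSO final. Estradiol in medium: MTBE extraction, dansyl chloride derivatization, LC-MS/MS. Fit bidirectional vs DMSO baseline; MTT viability in same wells.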

[19] = CEETOX_H295R_ESTRONE: CeeTox H295R High-throughput Steroidogenesis Assay for Estrone (AID 2283441); settings: actives raise or lower the signal;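 further: estrone secreted into medium measured by LC-MS/MS after dansyl derivatization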;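 on AC50: human adrenal H295R cells prestimulated with forskolin for two days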
Outline: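 H295R cells; 48 h forskolin (10 uM) prestimulation; 48 h compound exposure, 0.1% DMSO final. Medium estrone: MTBE extraction, dansyl derivatization, HPLC-MS/MS. Bidirectional fit vs DMSO.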

[20] = CEETOX_H295R_ANDR: CeeTox H295R High-throughput Steroidogenesis Assay for Androstenedione (ANDR) (AID 2283436); settings: actives raise or lower the signal
Outline: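 H295R cells, following OECD 456 with minor changes, exposed to chemicals for 48 h. Androstenedione in the medium was quantified by HPLC-MS/MS after MTBE extraction. Fitting was bidirectional versus DMSO; chemicals were diluted until MTT viability was ≥70%.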

Measured: AC50

Retinoic acid receptor RXR-alpha (Homo sapiens), sequence (P19793 whole entry, looked up): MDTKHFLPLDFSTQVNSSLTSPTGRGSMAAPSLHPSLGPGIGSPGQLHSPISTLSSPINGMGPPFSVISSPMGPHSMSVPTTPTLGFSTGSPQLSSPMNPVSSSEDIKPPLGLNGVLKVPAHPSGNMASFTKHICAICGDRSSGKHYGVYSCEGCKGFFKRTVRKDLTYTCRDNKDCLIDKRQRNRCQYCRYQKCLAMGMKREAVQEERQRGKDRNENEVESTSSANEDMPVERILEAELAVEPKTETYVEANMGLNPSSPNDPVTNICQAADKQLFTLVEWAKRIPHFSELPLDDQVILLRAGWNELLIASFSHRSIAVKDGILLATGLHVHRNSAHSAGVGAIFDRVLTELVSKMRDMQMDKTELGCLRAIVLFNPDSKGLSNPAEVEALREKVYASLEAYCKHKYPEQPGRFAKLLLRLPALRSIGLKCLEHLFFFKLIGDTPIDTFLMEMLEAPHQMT
Peroxisome proliferator-activated receptor gamma (Homo sapiens), sequence (P37231 whole entry, looked up, the tested form may be a part): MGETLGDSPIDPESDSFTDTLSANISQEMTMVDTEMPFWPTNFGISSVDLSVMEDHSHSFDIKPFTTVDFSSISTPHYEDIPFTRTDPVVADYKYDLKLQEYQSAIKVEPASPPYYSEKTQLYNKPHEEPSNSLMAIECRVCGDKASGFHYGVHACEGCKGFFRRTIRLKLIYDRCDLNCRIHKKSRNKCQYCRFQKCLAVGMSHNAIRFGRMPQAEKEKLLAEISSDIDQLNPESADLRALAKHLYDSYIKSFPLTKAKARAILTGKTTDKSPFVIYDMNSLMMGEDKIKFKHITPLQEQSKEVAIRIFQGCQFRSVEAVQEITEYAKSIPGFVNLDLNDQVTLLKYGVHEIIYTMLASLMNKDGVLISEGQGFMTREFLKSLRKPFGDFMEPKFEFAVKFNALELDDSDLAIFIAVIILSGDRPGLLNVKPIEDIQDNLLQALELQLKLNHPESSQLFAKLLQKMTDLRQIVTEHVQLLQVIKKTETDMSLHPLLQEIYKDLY
Fatty acid synthase (Homo sapiens), sequence (P49327 whole entry, looked up): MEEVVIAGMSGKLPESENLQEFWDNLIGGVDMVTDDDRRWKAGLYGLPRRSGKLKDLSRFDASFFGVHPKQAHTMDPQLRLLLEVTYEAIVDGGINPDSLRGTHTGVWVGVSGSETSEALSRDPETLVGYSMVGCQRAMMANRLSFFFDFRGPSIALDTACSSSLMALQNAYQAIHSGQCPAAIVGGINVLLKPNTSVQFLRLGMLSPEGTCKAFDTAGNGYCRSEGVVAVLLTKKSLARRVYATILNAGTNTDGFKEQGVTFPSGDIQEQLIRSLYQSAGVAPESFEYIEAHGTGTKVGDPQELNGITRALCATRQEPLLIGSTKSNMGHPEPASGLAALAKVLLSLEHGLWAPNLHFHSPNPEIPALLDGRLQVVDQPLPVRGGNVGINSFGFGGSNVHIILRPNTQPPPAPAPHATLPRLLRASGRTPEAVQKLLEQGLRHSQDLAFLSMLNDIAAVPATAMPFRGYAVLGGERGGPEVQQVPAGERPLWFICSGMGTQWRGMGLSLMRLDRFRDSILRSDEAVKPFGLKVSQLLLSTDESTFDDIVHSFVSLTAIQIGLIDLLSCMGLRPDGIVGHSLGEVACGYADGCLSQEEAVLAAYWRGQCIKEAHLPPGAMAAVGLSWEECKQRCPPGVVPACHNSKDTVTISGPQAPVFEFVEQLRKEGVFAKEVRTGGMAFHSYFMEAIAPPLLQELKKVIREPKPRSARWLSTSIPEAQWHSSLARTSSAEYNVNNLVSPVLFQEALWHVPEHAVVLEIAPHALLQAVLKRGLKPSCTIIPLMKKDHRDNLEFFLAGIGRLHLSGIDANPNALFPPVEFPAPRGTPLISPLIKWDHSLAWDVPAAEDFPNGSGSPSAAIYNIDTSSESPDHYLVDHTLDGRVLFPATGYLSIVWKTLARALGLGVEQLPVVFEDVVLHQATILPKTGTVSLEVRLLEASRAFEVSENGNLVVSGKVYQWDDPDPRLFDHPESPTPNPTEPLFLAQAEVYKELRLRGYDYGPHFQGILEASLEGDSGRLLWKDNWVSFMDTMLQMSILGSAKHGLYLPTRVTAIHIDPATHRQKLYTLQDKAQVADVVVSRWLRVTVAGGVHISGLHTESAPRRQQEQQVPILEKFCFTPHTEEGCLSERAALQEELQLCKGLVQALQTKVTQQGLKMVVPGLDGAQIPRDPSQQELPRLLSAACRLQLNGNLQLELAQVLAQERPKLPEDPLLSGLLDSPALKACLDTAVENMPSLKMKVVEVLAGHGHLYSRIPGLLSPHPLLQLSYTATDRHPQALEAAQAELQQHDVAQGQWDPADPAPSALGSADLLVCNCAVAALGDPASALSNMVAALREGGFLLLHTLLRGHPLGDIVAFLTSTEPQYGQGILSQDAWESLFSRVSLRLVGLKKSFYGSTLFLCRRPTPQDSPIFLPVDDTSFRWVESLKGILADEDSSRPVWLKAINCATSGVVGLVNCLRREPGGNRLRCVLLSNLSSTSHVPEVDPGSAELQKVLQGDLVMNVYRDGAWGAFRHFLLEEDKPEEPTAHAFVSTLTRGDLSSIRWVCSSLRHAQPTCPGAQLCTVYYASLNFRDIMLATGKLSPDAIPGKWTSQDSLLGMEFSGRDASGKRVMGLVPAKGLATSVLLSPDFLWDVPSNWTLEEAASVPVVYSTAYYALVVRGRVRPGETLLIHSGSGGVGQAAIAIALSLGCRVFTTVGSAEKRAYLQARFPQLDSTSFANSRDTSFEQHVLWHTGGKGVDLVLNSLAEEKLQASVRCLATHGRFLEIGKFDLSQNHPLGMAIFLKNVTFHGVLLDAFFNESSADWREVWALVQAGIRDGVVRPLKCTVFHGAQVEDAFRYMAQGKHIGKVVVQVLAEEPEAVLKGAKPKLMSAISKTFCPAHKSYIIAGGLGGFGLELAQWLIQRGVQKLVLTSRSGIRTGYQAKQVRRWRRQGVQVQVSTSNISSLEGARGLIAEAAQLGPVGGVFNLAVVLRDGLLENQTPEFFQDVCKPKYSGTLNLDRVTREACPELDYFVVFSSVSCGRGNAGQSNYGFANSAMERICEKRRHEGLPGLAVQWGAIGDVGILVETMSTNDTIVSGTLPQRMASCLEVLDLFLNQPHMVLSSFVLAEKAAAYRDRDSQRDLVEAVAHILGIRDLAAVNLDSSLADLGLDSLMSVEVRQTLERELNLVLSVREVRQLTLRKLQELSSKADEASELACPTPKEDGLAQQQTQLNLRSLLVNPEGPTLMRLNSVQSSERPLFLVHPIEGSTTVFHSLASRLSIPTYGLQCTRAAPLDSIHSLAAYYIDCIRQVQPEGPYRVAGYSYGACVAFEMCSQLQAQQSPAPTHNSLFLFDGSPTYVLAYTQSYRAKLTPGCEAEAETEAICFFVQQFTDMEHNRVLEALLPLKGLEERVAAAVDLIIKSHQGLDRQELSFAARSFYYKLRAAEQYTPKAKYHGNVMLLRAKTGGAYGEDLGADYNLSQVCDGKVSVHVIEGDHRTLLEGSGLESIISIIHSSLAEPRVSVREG

O=C(O)C1CCC(C(=O)O)CC1 (stereo not given)
inactive: [1] | [2]

CCCCCCCCCCCCCC(=O)OC(C)C
inactive: [1] | [3] | [2]

Cc1ccc([N+](=O)[O-])cc1N
inactive: [1] | [3] | [2] | [4] | [7] | [8] | [9] | [10] | [11]
active: [5] 18800 nM | [6] 30200 nM

CCCCNC(=S)NCCCC
inactive: [1] | [2]

CCc1occc(=O)c1O
inactive: [1] | [2]

CCCCCCCCCCCC(=O)N(C)CC(=O)O
inactive: [2]

CCCCOCCOC(=O)COc1ccc(Cl)cc1Cl
inactive: [3] | [2]

CO[Si](C)(C)OC
inactive: [3] | [2]

C=C[Si](OCCOC)(OCCOC)OCCOC
inactive: [2]

CCCCCCCCCC(C)=O
inactive: [3] | [2]

CC1=CCC2CC1C2(C)C (stereo not given)
inactive: [3] | [2]

Cc1cc(C)n(CO)n1
inactive: [3] | [2]

C=CCOC(=O)c1ccc(C(=O)OCC=C)c(C(=O)OCC=C)c1
inactive: [3] | [2]

CC(C)c1ccc(O)c(C(C)C)c1
inactive: [3] | [2]

Oc1ccccc1Cc1ccccc1O
inactive: [2]

C1CNCCN1
inactive: [1] | [2] | [7] | [12] | [13] | [8] | [9] | [10] | [11]

Nc1ccc(C(=O)O)cc1
inactive: [3] | [2] | [7] | [12] | [13] | [8] | [9] | [10] | [11]

CCCCc1ccc(Cl)cc1
inactive: [3] | [2]

CC12CCC(CC1)C(C)(C)O2
inactive: [2]

C=C[C@@]1(C)CC(=O)[C@]2(O)[C@@]3(C)[C@@H](O)CCC(C)(C)[C@@H]3[C@H](O)[C@H](OC(C)=O)[C@@]2(C)O1
inactive: [2] | [6]
active: [1] 396 nM | [14] 510 nM | [4] 817 nM | [5] 799 nM | [15] 609 nM | [16] 726 nM | [17] 418 nM | [18] 774 nM | [19] 719 nM

O=C(Oc1ccccc1)c1ccccc1O
inactive: [3] | [2]

CC(C)=CCCC(C)=CC#N
inactive: [2]

CCOC(=O)C1=NN(c2ccc(Cl)cc2Cl)C(C)(C(=O)OCC)C1 (stereo not given)
inactive: [14] | [4] | [5] | [20] | [15] | [16] | [17] | [18] | [19] | [6]

CCN1CN(CC)CN(CC)C1
inactive: [2] | [14] | [4] | [5] | [15] | [16] | [17] | [18] | [19] | [6]

O=C(O)/C=C/c1ccccc1
inactive: [1] | [2]

COc1ccc(C(=O)c2ccccc2)c(O)c1
active: [20] 25000 nM | [15] 11100 nM
inactive: [2] | [14] | [4] | [5] | [16] | [17] | [18] | [19] | [6]

C=CC(=O)OCCCCCCOC(=O)C=C
inactive: [14] | [4] | [5] | [20] | [15] | [16] | [17] | [18] | [19] | [6]

COC(=O)[C@H](Cc1ccccc1)NC(=O)[C@@H](N)CC(=O)O (H-Asp-Phe-OMe)
inactive: [2]

C[Si](C)(C)N[Si](C)(C)C
inactive: [3] | [2]

CC(=O)OCc1ccccc1
inactive: [2]

CCCCC/C=C\C/C=C\CCCCCCCC(=O)O
inactive: [2]

CCCCNS(=O)(=O)c1ccccc1
inactive: [2]

CC(C)(c1ccccc1)c1ccc(Nc2ccc(C(C)(C)c3ccccc3)cc2)cc1
inactive: [3] | [2] | [15]
active: [14] 2720 nM | [4] 1540 nM | [5] 359 nM | [16] 9950 nM | [17] 820 nM | [6] 1840 nM

CCCCCCCCCCCCc1ccc(O)cc1
inactive: [2]

COc1ccc(-c2coc3cc(O)cc(O)c3c2=O)cc1
active: [14] 6150 nM | [4] 7390 nM | [5] 7400 nM | [16] 3650 nM | [17] 5000 nM | [6] 1810 nM
inactive: [15] | [18] | [19]

O=C(O)c1cc(O)c2ccccc2c1O
inactive: [1] | [14] | [4] | [5] | [15] | [16] | [18] | [19]
active: [2] 73200 nM | [17] 445 nM | [6] 500 nM

CC(C)c1cc(C(C)C)cc(C(C)C)c1
inactive: [3] | [2]

CC(C)(C)NC(=O)[C@H]1CC[C@H]2[C@@H]3CC[C@H]4NC(=O)C=C[C@]4(C)[C@H]3CC[C@]12C
active: [14] 34400 nM | [16] 36300 nM | [17] 13500 nM | [6] 1570 nM
inactive: [2] | [5] | [15]
